Test results reported in PubChem BioAssay (NCI).
Compounds without any hit were thinned out: in the full panel of roughly 83,000, 20% have a hit.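 Negative percent growth values reflect cell death: -40 means 40% of the cells present at the start died, and -100 means all died.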 Values without a mark were called inactive. Active and inactive are the calls of the source. How the source made its calls: active means growth percent below 10; inactive means the rest.

Assays:
Test in all cases: NCI-60 one-dose screen, 48 h (100 = growth as untreated, 0 = no growth, -100 = all killed)
Settings in all cases: 10 µM unless noted
NCI-H23 lung = system: NCI-H23 lung
NCI-H226 lung = system: NCI-H226 lung
NCI-H322M lung = system: NCI-H322M lung
HOP-62 NSCLC = system: HOP-62 NSCLC
NCI-H460 lung = system: NCI-H460 lung
HOP-92 NSCLC = system: HOP-92 NSCLC
NCI-H522 lung = system: NCI-H522 lung
A549/ATCC NSCLC = system: A549/ATCC NSCLC
786-0 renal = system: 786-0 renal
COLO 205 colon = system: COLO 205 colon

Compound	growth (NCI-H23 lung)	growth (NCI-H226 lung)	growth (NCI-H322M lung)	growth (HOP-62 NSCLC)	growth (NCI-H460 lung)	growth (HOP-92 NSCLC)	growth (NCI-H522 lung)	growth (A549/ATCC NSCLC)	growth (786-0 renal)	growth (COLO 205 colon)
CCc1nc2cc(/C=C/C(=O)NO)ccc2c(=O)n1CCc1ccc(OC)cc1	24.5%	50%	29.9%	16.6%	13%	22.5%	15.2%	24.1%	21%	-2.84% (active)
CCCCN1C(=O)c2cccc3c(-c4ccc5c(c4)ncn5C4CCCCC4)ccc(c23)C1=O	96%	101%	101%	85.2%	110%	94.6%	69.6%	90.8%	106%	94%
O=C1C=CC2(NN=C(c3ccccc3)N2c2cccc(Cl)c2)c2cccc(O)c21 (stereo not given)	26.3%	85.6%	95.1%	37.9%	85.1%	110%	51.3%	33.2%	107%	103%
CCN(CC)Cc1cc(Nc2cc(C(F)(F)F)c(C#N)c3nc4ccccc4n23)ccc1O	17.2%	16.5%	16.3%	14%	6.25% (active)	-30.2% (active)	-55.3% (active)	6.97% (active)	11.9%	-31.4% (active)
Nc1c(C(=O)c2ccccc2)sc2nc(-c3cccs3)ccc12	36.8%	63.5%	51.1%	44.5%	12.1%	69.6%	-25.7% (active)	19.6%	51.7%	-21.8% (active)
CCCCn1c(C)nc2ccc(Nc3nc(N4CCN(C)CC4)nc4nc[nH]c34)cc21	95.5%	93%	91.3%	90.9%	104%	64.8%	87.2%	94.2%	92.8%	87.9%
COc1ccc2c(c1OC)C(=O)O[C@@H]2[C@H]1c2c(c(C#CC#Cc3ccc(F)c(F)c3)c3c(c2OC)OCO3)CCN1C	90.3%	95.1%	88.8%	68%	103%	82.3%	86.5%	67.8%	93%	84.7%
Cn1nccc1Nc1nccc(-c2ccn([C@H](CO)c3ccc(Cl)c(F)c3)c(=O)c2)n1	68.5%	110%	61%	78.8%	99.5%	103%	71.2%	72.3%	93%	14.4%
CCc1cc2c(cc1N1CCC(N3CCOCC3)CC1)C(C)(C)c1[nH]c3cc(C#N)ccc3c1C2=O	14.5%	-35% (active)	-12.5% (active)	-61.7% (active)	1.34% (active)	-10.9% (active)	-38.5% (active)	7.92% (active)	-45.7% (active)	-42.5% (active)
CSc1nc2ncnc(SC)c2[nH]1	96.1%	98.2%	101%	77.8%	109%	98.7%	76%	62.3%	98.9%	103%
N#Cc1c(NC(=O)c2cccs2)[n+]([O-])c2ccc(F)cc2[n+]1[O-]	98.5%	88.6%	99.1%	68.1%	99.1%	73.3%	87%	106%	103%	86.1%
COCCN1CCN(Cc2ccc(-c3n[nH]c4c3C(=O)c3c(NC(=O)NN5CCOCC5)cccc3-4)cc2)CC1	-33.7% (active)	6.04% (active)	-13.1% (active)	-30.7% (active)	-68.7% (active)	39.7%	-34.1% (active)	-42.4% (active)	5.39% (active)	-64.5% (active)
CCN1CCN(c2nc(C)cc(N(CCNc3ccnc4cc(Cl)ccc34)Cc3ccc4c(c3)OCO4)n2)CC1	67.5%	75.3%	36.3%	-19.8% (active)	18.1%	-4.69% (active)	-0.151% (active)	20.4%	-24.5% (active)	-75.8% (active)
